Results on five compounds are retold here after PubChem BioAssay.

Calls of active or inactive are those of the source. Unless noted, the rule behind the calls is not given here.

The nature of assay [1]: A549 cell viability effects, profiling panel, calcein-AM fluorescence, 48 h, basal (AID 1162). Note: test concentration not given here. As to conditions: higher = more signal.
Assay [2] is described as follows: adipocyte viability effects, profiling panel, cell-based, 3T3-L1 adipocytes, calcein-AM fluorescence, 48 h, basal (AID 1163). Note: test concentration not given here. As to conditions: 3T3-L1 adipocytes viability, higher = more signal.
Assay [3] can be described thus: HepG2 cell viability effects, profiling panel, calcein-AM fluorescence, 48 h, basal (AID 1164). Note: test concentration not given here. As to conditions: higher = more signal.
A short description of assay [4]: MM1S cell viability effects, profiling panel, calcein-AM fluorescence, 48 h, basal (AID 1165).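 Note: viability of MM1S multiple myeloma cells under basal unstimulated conditions; test concentration not given here.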 As to conditions: higher = more signal.
Assay [5] is described as follows: basal RPMI8226 viability, no added stimulus, profiling panel, cell-based, calcein-AM fluorescence, 48 h, PK04 Diversity Set (AID 1166).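 Note: cells grown under basal conditions without added stimulus; test concentration not given here.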 As to conditions: RPMI8226 myeloma viability, higher = more signal.
A short description of assay [6]: basal HepG2 mitochondrial membrane potential changes, profiling panel, cell-based, JC-1 fluorescence, 24 h, 100 nL compound (AID 1167). Note: test concentration not given here. As to conditions: higher = more signal.
The nature of assay [7]: basal 3T3-L1 adipocyte mitochondrial potential changes, profiling panel, cell-based, JC-1 fluorescence, 3T3-L1 adipocytes, 24 h, 100 nL compound (AID 1168). Note: test concentration not given here. As to conditions: JC-1 mitochondrial fluorescence, higher = more signal, called active from +8 up or from −8 down.
Assay [8] is described as follows: basal RPMI8226 mitochondrial membrane potential changes, profiling panel, cell-based, JC-1 fluorescence, 24 h, 100 nL compound (AID 1169). Note: test concentration not given here. As to conditions: RPMI8226 myeloma, JC-1 mitochondrial potential fluorescence, higher = more signal.
A short description of assay [9]: basal MM1S mitochondrial membrane potential changes, profiling panel, cell-based, JC-1 fluorescence, 24 h, 100 nL compound (AID 1170). Note: test concentration not given here. As to conditions: higher = more signal.
The nature of assay [10]: A549 lung cancer cell viability effects, profiling panel, resazurin fluorescence, 24 h, PK04 Diversity Set (AID 1171). Note: test concentration not given here. As to conditions: higher = more signal, called active from +8 up or from −8 down.
Assay [11] can be described thus: HepG2 liver cancer cell viability effects, profiling panel, resazurin fluorescence, 24 h, PK04 Diversity Set (AID 1172). Note: test concentration not given here. As to conditions: higher = more signal. Background: The colour change of resazurin is a common sign of viable cells or microbes.
A short description of assay [12]: basal S. cerevisiae growth modulation, no modifier, primary screen, OD600, strain BY4716, 24 h, basal condition (AID 1173). As to conditions: OD600, 24 h, higher = more signal, called active from +8 up or from −8 down.
The nature of assay [13]: MM1S myeloma cell viability, profiling panel, resazurin fluorescence, basal, 24 h, PK04 Diversity Set (AID 1174).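 Note: MM1S multiple myeloma cell line; test concentration not given here.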 As to conditions: higher = more signal, called active from +8 up or from −8 down.
Assay [14] addresses Dihydroorotate dehydrogenase (quinone), mitochondrial (Plasmodium falciparum (isolate 3D7)) (UniProt Q08210). As to the kind of experiment: PfDHODH enzyme inhibitors, primary screen, biochemical, C-terminal His tag, absorbance 600 nm (AID 1175).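 Note: recombinant parasite enzyme with a five histidine tag at its C terminus; test concentration not given here.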 As to conditions: DCIP absorbance 600 nm, higher = more signal, called active from +8 up or from −8 down.
Assay [15] in a line: P. aeruginosa biofilm formation inhibitors, primary screen, strain PAO1, LB-PBS medium, absorbance 600 nm (AID 1176). Note: test concentration not given here. As to conditions: P. aeruginosa PAO1 growth/biofilm, A600, 12 h; higher = more signal.
A short description of assay [16]: S. cerevisiae RM11-1a growth modifiers, primary screen, strain RM11-1a, OD600, basal, 24 h (AID 1177).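 Note: cultures grown under basal conditions with no added stressor; test concentration not given here.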 As to conditions: OD600, 24 h, higher = more signal, called active from +8 up or from −8 down.
Assay [17] is described as follows: E. coli acrAB mutant growth effects, primary screen, E. coli filamentation inducers, strain DRC39, OD650, 24 h (AID 1178).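 Note: growth measured as culture turbidity by optical density at 650 nm; test concentration not given here.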 As to conditions: higher = more signal, called active from +8 up or from −8 down.
Assay [18] in a line: E. coli acrAB mutant growth effects, primary screen, E. coli filamentation inducers, strain DRC39, OD650, 48 h (AID 1179).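 Note: screen aims at cell division blockers that make cells filament.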 As to conditions: E. coli DRC39 delta-acrAB growth, higher = more signal, called active from +8 up or from −8 down.
A short description of assay [19]: RPMI8226 myeloma cell viability, profiling panel, resazurin fluorescence, basal, 24 h, PK04 Diversity Set (AID 1180).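 Note: RPMI8826 multiple myeloma cell line at 5000 cells per well; test concentration not given here.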 As to conditions: higher = more signal.
For assay [20], the target named is E3 ubiquitin-protein ligase XIAP (Homo sapiens) (UniProt P98170). Briefly: XIAP binders, primary screen, biophysical, small-molecule microarray, fluorescence 635 nm (AID 1181).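 Note: score merges 667 nm emission and signal to noise over triplicate slides.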 As to conditions: small-molecule microarray binding, higher = more signal.
Chain of E3 ubiquitin-protein ligase XIAP (Homo sapiens) (P98170 whole entry, looked up): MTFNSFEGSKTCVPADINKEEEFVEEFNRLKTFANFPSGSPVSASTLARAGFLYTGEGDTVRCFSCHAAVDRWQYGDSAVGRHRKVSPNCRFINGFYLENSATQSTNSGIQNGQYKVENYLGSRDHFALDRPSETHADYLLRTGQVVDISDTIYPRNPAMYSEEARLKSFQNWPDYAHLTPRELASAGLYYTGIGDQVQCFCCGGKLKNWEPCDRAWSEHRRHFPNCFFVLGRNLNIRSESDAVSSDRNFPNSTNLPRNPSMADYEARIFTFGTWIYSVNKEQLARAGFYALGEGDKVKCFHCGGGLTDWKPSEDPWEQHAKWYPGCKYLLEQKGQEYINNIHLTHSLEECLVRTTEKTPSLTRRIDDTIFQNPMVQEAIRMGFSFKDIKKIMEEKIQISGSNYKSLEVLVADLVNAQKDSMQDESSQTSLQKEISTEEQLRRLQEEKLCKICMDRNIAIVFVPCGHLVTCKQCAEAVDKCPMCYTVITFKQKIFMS

Chain of Dihydroorotate dehydrogenase (quinone), mitochondrial (Plasmodium falciparum (isolate 3D7)) (Q08210 whole entry, looked up): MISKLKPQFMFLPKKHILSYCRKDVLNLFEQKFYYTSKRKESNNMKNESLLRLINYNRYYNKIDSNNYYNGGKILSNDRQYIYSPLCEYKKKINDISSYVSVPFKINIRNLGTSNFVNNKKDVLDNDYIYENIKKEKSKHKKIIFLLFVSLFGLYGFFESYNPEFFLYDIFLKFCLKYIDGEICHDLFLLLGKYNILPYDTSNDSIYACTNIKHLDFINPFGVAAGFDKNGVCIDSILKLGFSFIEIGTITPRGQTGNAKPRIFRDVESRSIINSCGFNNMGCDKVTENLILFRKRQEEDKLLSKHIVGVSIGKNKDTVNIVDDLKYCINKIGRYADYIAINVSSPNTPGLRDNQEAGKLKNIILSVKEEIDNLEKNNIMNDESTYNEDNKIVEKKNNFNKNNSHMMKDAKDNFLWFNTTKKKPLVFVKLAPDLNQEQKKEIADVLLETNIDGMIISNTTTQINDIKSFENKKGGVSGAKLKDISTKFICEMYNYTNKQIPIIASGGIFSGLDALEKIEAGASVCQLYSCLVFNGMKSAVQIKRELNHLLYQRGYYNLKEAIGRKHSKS

As to `COCC(=C=CC[C@H](O)c1ccc(OCCO)cc1)CCO`, the z-score in assay [1] was 1.06; in [2] it was 0.156; in assay [3] it was -0.587; in assay [4], -1.28; in assay [5], 0.231; in [6], -0.255. Also, the z-score in [7] was -0.597 (inactive); in assay [8] it was 0.854; in [9], 0.464; in assay [10], 1.01 (inactive); in assay [11] it was 0.996; in assay [12], -0.415 (inactive). Also, the z-score in [13] was 0.654 (inactive); in assay [15], -0.0342 (inactive); in assay [16], 0.137 (inactive); in assay [17], 0.53 (inactive); in [18] it was 0.209 (inactive); in [19] it was 0.854. Also, the composite z-score is -1.15 (inactive) in assay [14] and 0.102 in assay [20].

With `NC(=O)NCC#Cc1ccc2c(c1)[C@]1(C(=O)N2)[C@H](c2ccccc2OCCO)N2[C@H](c3ccccc3)[C@H](c3ccccc3)OC(=O)[C@H]2[C@@H]1C(=O)NC[C@H](O)c1ccccc1`, the z-score was 1.2 in assay [1]; 0.37 in assay [2]; -0.13 in assay [3]; 0.493 in assay [4]; 0.865 in [5]; -0.159 in assay [6]. For the same compound, the z-score was 0.43 (inactive) in [7]; 0.208 in [8]; 0.359 in assay [9]; 0.635 (inactive) in assay [10]; 0.999 in [11]; -0.589 (inactive) in [12]. Besides, the z-score is 1.62 (inactive) in [13]; 0.601 (inactive) in assay [15]; 1.94 (inactive) in assay [16]; 1.22 (inactive) in [17]; 0.693 (inactive) in [18]; 0.462 in assay [19]. Moreover, the composite z-score in assay [14] was -0.253 (inactive); in assay [20] it was 0.254.

`C=C[C@@H](CO)N(Cc1ccc(OC)cc1)S(=O)(=O)c1ccc(Br)cc1`: the z-score was 1.49 in assay [1]; 0.773 in assay [2]; 0.349 in assay [3]; 1.39 in assay [4]; 0.613 in assay [5]; 0.622 in assay [6]. Moreover, the z-score in [7] was 2.05 (inactive); in assay [8] it was 0.359; in assay [9], -0.159; in assay [10], 1.23 (inactive); in assay [11], 1.04; in assay [12], -5.71 (inactive). Moreover, the z-score in assay [13] is -0.495 (inactive); in [15], -0.152 (inactive); in assay [16] it was -1.99 (inactive); in assay [17] it was 1.66 (inactive); in assay [18], 1.88 (inactive); in [19] it was -0.455. For the same compound, the figures for the composite z-score in assay [14] and in assay [20] were -2.32 (inactive) and -0.434, respectively.

Regarding `CCCCC[C@H]1OC[C@@]23C=C(Br)[C@@H](CC12)[C@@]1(CO1)C3=O` (stereo not given in full), the z-score in assay [1] is 0.433; in [2], -0.0037; in [3], -0.424; in assay [4] it was -2.8; in assay [5], -1.5; in assay [6], -1.76. Besides, the z-score in assay [7] was -0.498 (inactive); in [8] it was -0.314; in [9], -0.824; in assay [10], -0.612 (inactive); in assay [11], 0.213; in assay [12], -8.43 (active). For the same compound, the z-score in [13] is -0.586 (inactive); in [15] it was 0.248 (inactive); in [16], -0.984 (inactive); in [17] it was -0.662 (inactive); in assay [18], -0.666 (inactive); in assay [19], -0.0702. The composite z-score in assay [14] is -0.23 (inactive); in assay [20] it was 0.144.

Consider `O=C(c1ccccc1)N1C(=O)[C@]2(Cc3ccccc31)N=C(c1ccc(OCCCO)cc1)O[C@@H]2c1ccccc1`, for which the z-score is -1.84 in assay [1]; 0.736 in assay [2]; -2.44 in assay [3]; -3.55 in assay [4]; -4.35 in [5]; -2.26 in assay [6]. Further, the z-score is -0.0262 (inactive) in [7]; -1.18 in assay [8]; -2.17 in [9]; -2.83 (inactive) in [10]; -2.28 in [11]; 0.964 (inactive) in [12]. Moreover, the z-score was -5.95 (inactive) in [13]; 1.82 (inactive) in assay [15]; 2.14 (inactive) in assay [16]; -0.18 (inactive) in assay [17]; -1.01 (inactive) in assay [18]; -5.46 in assay [19]. Moreover, the composite z-score in assay [14] was 0.934 (inactive); in assay [20], 0.233.
